Data reported in PubChem BioAssay (EPA / NIEHS).
Active and inactive are the calls of the source. The calls were made as follows: active = hit-call score of the fitted dose curve at least 0.9, where 1 is the maximum; inactive = score below 0.9.

Read-out: Tissue Factor, F3 (gene 2152)
Experiment: BSK_LPS_TissueFactor: BioMAP Diversity Plus: LPS Assay for Tissue Factor Biomarker Activity (AID 2283084)
Settings: primary human HUVEC with PBMC; actives raise or lower the signal
Procedure: BSK_LPS is a cell-based, multiplexed-readout assay that uses umbilical vein endothelium and peripheral blood mononuclear cells, a human vascular primary cell co-culture, with measurements taken at 24 hours after chemical dosing in a 96-well plate.BSK_LPS_TissueFactor is an assay component measured in the BSK_LPS assay. It measures CD142 Tissue Factor antibody related to regulation of gene expression using ELISA technology.Data from the assay component BSK_LPS_TissueFactor was analyzed into 1 assay endpoint. This assay endpoint, BSK_LPS_TissueFactor, was analyzed with bidirectional fitting relative to DMSO as the negative control and baseline of activity. Using a type of binding reporter, gain or loss-of-signal activity can be used to understand changes in the signaling as they relate to the gene F3. Furthermore, this assay endpoint can be referred to as a primary readout, because this assay has produced multiple assay endpoints where this one serves a signaling function. To generalize the intended target to other relatable targets, this assay endpoint is annotated to the cytokine intended target family, where the subfamily is coagulation factor.
The levels of cell surface (or secreted, indicated by the prefix "s") biomarker endpoints were measured by ELISA. Overt cytotoxicity to cells in confluent adherent cultures (all systems other than the BT system) was assessed by measuring total protein levels using sulforhodamine B (SRB) staining in parallel cultures at the time of biomarker measurements, indicated as SRB endpoints. For proliferation assays for adherent cell types, individual cell types are cultured at sub-confluence and relative cell numbers quantified by SRB staining at time points optimized for each system (48 h: 3C and CASM3C systems; 72 h: BT and HDF3CGF systems; 96 h: SAg system). SRB was performed by staining cells with 0.1% SRB after fixation with 10% TCA and reading wells at 560 nm.Viability and proliferation of PBMC (T cells) was quantified by Alamar Blue reduction for the SAg and BT systems. For PBMC viability (referred to as PBMC Cytotoxicity within the assay endpoint names), cells were plated (75,000/well in a 96-well plate) and then chemical samples added for 1 h before addition of activators, SEB and TSST-1 (20 ng/mL final concentration each). Cells were incubated for 90 h. Then, Alamar Blue (20 uL/well) (Invitrogen, Cat DAL1100) was added for 6 h, and the plates were read with a fluorescence microplate reader at 546/580 nm (excitation/emission). For PBMC proliferation, cells were plated and activated as above but incubated for only 16 h prior to addition of Alamar Blue. Plates were read after 6 h.

Row | SMILES | outcome | AC50
1 | COP(=S)(OC)SCN1C(=O)c2ccccc2C1=O | inactive | –
2 | CS(=O)(=O)NC(=O)c1cc(Oc2ccc(C(F)(F)F)cc2Cl)ccc1[N+](=O)[O-] | inactive | –
3 | CCCCC(CC)COC(=O)c1ccc(C(=O)OCC(CC)CCCC)c(C(=O)OCC(CC)CCCC)c1 (stereo not given) | inactive | –
4 | C1=Cc2cccc3cccc1c23 | inactive | –
5 | CCC(C)c1ccc(O)cc1 (stereo not given) | inactive | –
6 | O=C(Nc1ccccc1)c1ccccc1I | inactive | –
7 | Cc1cc(N=Nc2ccccc2C)ccc1N | inactive | –
8 | CC(C)(O)c1cnn2c(-c3ccc(F)c(-c4c(F)cccc4C#N)c3)cnc2n1 | inactive | –
9 | CCOC(=O)[C@]1(c2ccccc2)Oc2ccccc2[C@@H]1N | inactive | –
10 | c1ccc2c(c1)-c1cccc3cccc-2c13 | inactive | –
11 | C[N+](C)(C)CC1CO1 (stereo not given) | inactive | –
12 | ClC1=C(Cl)[C@]2(Cl)[C@H]3[C@H]([C@@H]4C=C[C@H]3C4)[C@@]1(Cl)C2(Cl)Cl | – | 31.2 µM (active)
13 | COC(=O)Nc1nc2ccccc2[nH]1 | inactive | –
14 | OCCCl | inactive | –
15 | c1ccc(C2CO2)cc1 (stereo not given) | inactive | –
16 | CCCCCCCCn1sccc1=O | – | 4.04 µM (active)
17 | CCC12COCN1COC2 | inactive | –
18 | ClCCOCCCl | inactive | –
19 | CN(C)c1ccccc1 | inactive | –
20 | CNC(=O)Oc1cccc2c1OC(C)(C)C2 | inactive | –

Row | SMILES | outcome | AC50
21 | [Cl-].[Cl-].[Hg+2] | – | 32.9 µM (active)
22 | O=C(Oc1ccc(Br)cc1)N1CCN2CCC1CC2 | inactive | –
23 | CCCCOC(=O)c1ccccc1C(=O)OCc1ccccc1 | inactive | –
24 | O=[N+]([O-])C(Br)(CO)CO | – | 28.4 µM (active)
25 | CCN(CC)N=O | inactive | –
26 | Oc1ccccc1Cl | inactive | –
27 | CCCCCOC(=O)c1ccccc1C(=O)OCCCCC | inactive | –
28 | CCC[CH2][Sn]([Cl])([CH2]CCC)[CH2]CCC | – | 0.148 µM (active)
29 | Nc1ccc(N=Nc2ccccc2)cc1 | inactive | –
30 | C=CCc1ccc2c(c1)OCO2 | inactive | –
31 | CN(C)C(=O)Nc1ccc(Cl)cc1 | inactive | –
32 | CCCSC(=O)N(CCC)CCC | inactive | –
33 | COC(=O)c1ccccc1N | inactive | –
34 | Brc1ccc(Oc2ccccc2)cc1 | inactive | –
35 | CCNS(=O)(=O)C(F)(F)C(F)(F)C(F)(F)C(F)(F)C(F)(F)C(F)(F)C(F)(F)C(F)(F)F | inactive | –
36 | O=C(O)C1C2CCC(O2)C1C(=O)O (stereo not given) | inactive | –
37 | Cc1ccc(N)c(N)c1 | inactive | –
38 | Nc1cc(Cl)cc(C(=O)O)c1Cl | inactive | –
39 | c1ccc(NNc2ccccc2)cc1 | inactive | –
40 | CCN(CC)CCO | inactive | –
